Compound activity from PubChem.
An excerpt weighted towards active compounds, which were near 8.6% of everything screened.
Lassa entry = Lassa virus entry inhibition | actives 4.1% (n = 18,000) | Potency, µM (series often up to 49.2 µM), for inactives: at the top dose activity change, negative = inhibition, hits mostly inhibitors | Lassa virus pseudotyped entry inhibition, cell-based qHTS | AID 720533
MARV entry inh = inhibitors of Marburg virus binding or entry into cells. Marburg virus pseudotype entry/binding inhibition, cell-based. Potency, µM (series often up to 49.2 µM), for the others: top-dose activity change, negative = inhibition, hits mostly inhibitors. actives 6.5% (n = 18,000). AID 720532
* = called active by the depositor; u = inconclusive; x = not tested or not shown; ! = not confirmed by another sample; [ ] = dose if it differs, or a comment. Calls come from the whole dose curve; tested in HEK293 cells. % is set by controls: 0 for no effect and ±100 for the full control effect; potency is the fitted concentration of half-maximal effect.

SMILES	Lassa entry	MARV entry inh
CO[C@@H]1[C@@H](O[C@@H]2O[C@H](C)[C@@H](O[C@H]3C[C@@](C)(O)[C@@H](O)[C@H](C)O3)[C@H](N(C)C)[C@H]2O)[C@@H](CC=O)C[C@@H](C)[C@@H](O[C@@H]2CC[C@H](N(C)C)[C@@H](C)O2)/C=C/C=C/C[C@@H](C)OC(=O)C[C@H]1OC(C)=O	u	3.2µM*
C=CCN1c2ccccc2[C@]23CCC(=O)N(CCOC)C2=NC(C(=O)OC)=C(C(=O)OC)[C@H]13	50%[8.59 µM]	13%[8.59 µM]
CN1CCN(C2=Nc3ccccc3Oc3ccc(Cl)cc32)CC1	-6%[17.8 µM]	u
CN1C[C@H](C(=O)N[C@]2(C)O[C@@]3(O)[C@@H]4CCCN4C(=O)[C@H](Cc4ccccc4)N3C2=O)C=C2c3cccc4[nH]cc(c34)C[C@H]21	-24%	-11%
C[C@H]1CN(CCc2ccccc2)C(=O)[C@H]1CC(=O)Nc1ccccc1	6%	-15%
COc1ccccc1C1CN(Cc2c(O)cccc2OC)Cc2ccccc2O1 (centres undefined)	-15%	2%
O=c1c2ccccc2[se]n1-c1ccccc1	25µM*!	22µM*!
C[C@]12CCC3c4ccc(O)cc4CCC3[C@@H]1CCC2=O (some centres undefined)	-17%[17.8 µM]	15%[17.8 µM]
CO/N=C(\C(=O)N[C@@H]1C(=O)N2C(C(=O)O)=C(CSc3nnnn3C)CS[C@H]12)c1csc(N)n1	-2%	25%
COc1ccc(OC[C@H]2CN3[C@H](c4ccc(Br)cc4)[C@H](C)CC[C@H]3C(=O)O2)cc1	11%[8.59 µM]	-7%[8.59 µM]
COC(=O)N[C@@H](C=Cc1ccccc1)[C@@H](C)[N+](=O)[O-]	-9%[8.59 µM]	2%[8.59 µM]
COc1cc(SC)ccc1C(=O)N1CCC(Cc2ccccc2)CC1	11µM*	-17%
Nc1nc(=S)c2[nH]cnc2[nH]1	2.8µM*	3.2µM*
COc1ccc(CCNC(=O)C(=O)c2c[nH]c3ccccc23)cc1	3.5µM*	-3%
COc1cc2ncn(-c3cc(OCc4ccccc4C(F)(F)F)c(C(=O)N(C)C)s3)c2cc1OC	-17%	u
CCC1CN2CCC1CC2[C@@H](Oc1cc2ccccc2c2ccccc12)c1ccnc2ccc(O)cc12 (some centres undefined)	0%[8.59 µM]	42%[8.59 µM]
CCCCCCCCCOc1ccc2[nH]cc(CCN)c2c1	35µM*!	10µM*
COc1cc(C(NC(=O)C(F)(F)F)c2cc3ccccc3o2)cc(OC)c1OC (centres undefined)	x	5%[8.59 µM]
Cc1ccccc1Nc1oc(-c2ccccc2)nc1C=Cc1ccccc1	10%[8.59 µM]	-21%[8.59 µM]
C[C@H]1[C@H]2CC[C@H]3[C@@H]4CC=C5C[C@@H](N(C)C)CC[C@]5(C)[C@H]4CC[C@]23CN1C	-26%	3.2µM*
CN(C)CCOc1ccc(/C(=C(/CCCl)c2ccccc2)c2ccccc2)cc1	-30%	u
COc1ccc2c(c1)-c1nc(-n3ncc(C(=O)NCC4CCCN(C)C4)c3C3CC3)ncc1CC2 (centres undefined)	0%	u
O=C(Nc1cc(C(F)(F)F)ccc1O)Nc1cc(C(F)(F)F)ccc1O	-3%	12%
COC(=O)C1=C(C(=O)OC)[C@@H]2N(C)c3ccccc3[C@@]23CCC(=O)N(Cc2ccc(OC)cc2)C3=N1	1%[8.59 µM]	-9%[8.59 µM]
CCC(=O)OC1CCC2C3CCc4cc(O)ccc4C3CC[C@]12C (some centres undefined)	158µM*	0.001µM*
SMILES	Lassa entry	MARV entry inh
C[C@@H](NCCCc1cccc(C(F)(F)F)c1)c1cccc2ccccc12	16µM*	6.3µM*
c1ccc(N2CCN(CCCOc3ccc4c(c3)OCO4)CC2)cc1	-2%	2%
CC(N)C(O)c1cccc(O)c1 (centres undefined)	0%	-23%
O[C@H]1CN(Cc2cccs2)[C@@H](c2ccccc2)C[C@H]1n1cc(C2CC2)nn1	7%	-18%
Cc1ccccc1-n1c(C)nc2ccccc2c1=O	u	8%
Clc1ccccc1-c1nccc(-n2ccnc2)n1	0%	-7%
COc1ccc2cc1Oc1ccc(cc1)CC1c3cc(c(OC)cc3CCN1C)Oc1c(OC)c(OC)c(OC)c3c1C(C2)N(C)CC3 (centres undefined)	u	10µM*
CC#CCN1c2ccccc2[C@]23CCC(=O)N(Cc4ccco4)C2=NC(C(=O)OC)=C(C(=O)OC)[C@H]13	-20%[8.59 µM]	u
CC(C)c1nc(CN(C)C(=O)N[C@H](C(=O)N[C@@H](Cc2ccccc2)C[C@H](O)[C@H](Cc2ccccc2)NC(=O)OCc2cncs2)C(C)C)cs1	7.1µM*!	u
C[C@@H]1CC2=CCCC2[C@]2(O1)C(=O)N(Cc1ccc(Br)cc1)c1cccc(Br)c12 (some centres undefined)	x	-25%[8.59 µM]
COP(=S)(OC)Oc1ccc([N+](=O)[O-])cc1	u	11µM*
CCCCC/C=C\C/C=C\C/C=C\C/C=C\CCCC(=O)NCc1ccc(O)c(OC)c1	7.9µM*	u
CCOC(=O)C1=C(C)NC(C)=C(C(=O)OC)[C@@H]1c1cccc([N+](=O)[O-])c1	-3%[17.8 µM]	-21%[17.8 µM]
Cc1cccc(CNc2cc(-c3ccccc3CN(C)C)ncn2)c1	-4%	6.3µM*
COC(=O)c1ccc(CN2C(=O)[C@]3(OCCC=C[C@@H]3C)c3ccccc32)cc1	-1%[8.59 µM]	13%[8.59 µM]
CC(=O)OC1CC2C(C)(C)C(O)CC[C@@]2(C)C2CC[C@@]3(C)C(c4ccoc4)OC(=O)C4OC43[C@]12C (some centres undefined)	-8%	u
CCCCC(=O)O[C@H]1CC[C@H]2[C@@H]3CCc4cc(O)ccc4[C@H]3CC[C@]12C	u	-15%
COc1ccc2[nH]cc(CCNc3ncncc3-c3ccc(N(C)C)cc3)c2c1	-19%	16µM*
O=C(OC1CNC(C#Cc2cc3ncnc(Nc4ccc5c(cnn5Cc5ccccc5)c4)c3s2)C1)N1CCOCC1 (centres undefined)	0.4µM*	u
CC(=O)c1ccc(OCc2cn(CC(=O)c3ccc(O)cc3)nn2)c(F)c1	-21%	7%
CC(C)=CCCC(C)=CCN1C(=O)[C@@]2(C[C@@H](C)C[C@@H](C)O2)c2ccccc21	-22%[8.59 µM]	-7%[8.59 µM]
CC=C[C@@H]1Oc2ccc(OC)cc2N2C(=O)[C@H](C)[C@@H](OCOC)[C@H]12	-6%[8.59 µM]	-23%[8.59 µM]
O[C@H]1CN(CC2CCCCC2)[C@@H](c2ccc(Cl)cc2)C[C@H]1n1cc(-c2ccc(F)cc2)nn1	-7%	u
C=CCc1cccc(/C=N/NC(=O)CN2CCN(Cc3ccccc3)CC2)c1O	13µM*	u
